High-throughput results deposited in PubChem BioAssay by National Center for Advancing Translational Sciences (NCATS).
The list is not random: actives were taken first. Their share in the collection is about 10%.
Pf growth 96h – P. falciparum growth inhibition at 96 hour, primary screen for plastid delayed-death inhibitors | P. falciparum luciferase reporter growth, 96 h | Potency, µM (series often up to 28.7 µM), actives largely listed as inhibitors | 320,000 tested, 6.9% active; active = well fitted inhibition curve with a large enough effect; inconclusive = small, poorly fitted or top-dose-only effect, or another doubt; inactive = no such curve, though single readings can be large or run the other way
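Cell-based qHTS: luciferase-tagged P. falciparum in erythrocytes (2% hematocrit, 0.05% parasitemia final) incubated with compounds for 96 hours, 37 C, 5% CO2; luciferase detection reagent then added and luminescence measured.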
Pf growth 48h – P. falciparum growth inhibition at 48 hours (one generation). P. falciparum luciferase growth in erythrocytes, 48 h. Potency, µM (doses to about 28.7 µM), most hits filed as inhibitors. 310,000 tested, 5.9% active; active = well fitted inhibition curve with a large enough effect; inconclusive = small, poorly fitted or top-dose-only effect, or another doubt; inactive = no such curve, though single readings can be large or run the other way
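Read-out is firefly luciferase luminescence from an integrated reporter in P. falciparum, so falling signal marks reduced parasite growth. Infected erythrocytes were at 2% hematocrit and 0.1% parasitemia (final) in Albumax-supplemented RPMI 1640.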
SARS PLpro yeast – SARS-CoV PLP inhibition in yeast. Potency, µM (top dose mostly 32.9 µM), most hits filed as activators. 330,000 tested, 0.19% active. AID 485353. S. cerevisiae expressing SARS-CoV PLpro, growth rescue; note: nearly all actives have a fitted effect of over 55% in size
NS1 inh – influenza NS1 inhibition; Potency, µM (titrated, usually from 46.1 µM); 270,000 tested, 0.4% active; AID 2326; note: actives are rising curves; nearly all actives have a fitted effect of over 50% in size
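Growth recovery, yeast-based: influenza A NS1 expressed in S. cerevisiae causes slow growth, and suppressors are detected by OD600. The parent strain without NS1 is used as positive control.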
Flu NS1 inh – influenza NS1 function inhibition validation; shares compounds with NS1 inh; activity change, negative = inhibition, % at 32.9 µM; influenza NS1 function cell assay, 15-point titration; 1,400 tested, under 10 active
Large screens that a line does not name were inactive (follow-up assays come after a bar, where shown); ! = a repeat was not active. Unless noted, calls come from the whole dose curve.

Cc1cc(-c2csc(NC(=O)c3ccc(=O)n(C)n3)n2)c(C)n1CC1CCCO1 (configuration not stated)	Pf growth 96h 7.38µM, Pf growth 48h inconclusive, NS1 inh 20µM | Flu NS1 inh inactive
CCOC(=O)c1c(C)[nH]c(C(=O)OC)c1CCC(=O)OC	none
O=C(Cc1cc(=O)[nH][nH]1)N/N=C/C=C/c1ccccc1	NS1 inh 5.01µM! | Flu NS1 inh inactive
CCCCCCn1c(-c2ccco2)nc2oc3cc(OC)ccc3c(=O)c2c1=O	Pf growth 96h inconclusive, Pf growth 48h 5.2µM, NS1 inh 13µM | Flu NS1 inh inactive
CCOC(=O)C1=C(CN2CCN(C(=O)OCC)CC2)NC(=O)NC1c1ccc2c(c1)OCO2 (configuration not stated)	Pf growth 48h inconclusive (no result: NS1 inh)
Cc1nn(-c2ccccc2)c2sc(-c3n[nH]c(=S)o3)cc12	Pf growth 96h inconclusive, NS1 inh 2.51µM | Flu NS1 inh inconclusive
Cc1ccc(NC(=S)N2CCN(c3ccccn3)CC2)c(C)c1	Pf growth 96h inconclusive
O=C(NCCCn1ccnc1)/C(=C\c1ccc(Br)cc1)NC(=O)c1ccccc1	Pf growth 96h inconclusive, SARS PLpro yeast inconclusive
Cc1cc(OCc2ccc(C(=O)NN=C3CCCC3)cc2)ccc1Cl	NS1 inh 14µM | Flu NS1 inh inconclusive
CCOC(=O)C1(Cc2cccc(Cl)c2)CCCN(C(=O)c2cc(C)on2)C1 (configuration not stated)	none
CC(Nc1nc(-c2cccc(Br)c2)cs1)c1nc2cc(Cl)c(N3CCCCC3)cc2n1CCOCCO (configuration not stated)	Pf growth 96h inconclusive, Pf growth 48h inconclusive, NS1 inh 10µM | Flu NS1 inh inactive
CN(C/C=C\c1ccccc1)Cc1cccc2ccccc12	none (no result: Pf growth 48h, SARS PLpro yeast, NS1 inh)
CC1=C(C(=O)OC(C)C)C(c2cccc([N+](=O)[O-])c2)n2c(cc(=O)[nH]c2=S)N1 (configuration not stated)	NS1 inh 11µM | Flu NS1 inh inactive
O=C(NCC1CCCO1)C(c1cccs1)N(Cc1cccs1)C(=O)c1ccc(-c2ccccc2)[nH]1 (configuration not stated)	Pf growth 48h inconclusive, NS1 inh 12.6µM | Flu NS1 inh inactive
COc1ccc(NS(=O)(=O)c2ccc(OC)c(NC(=O)CCC3CCCC3)c2)cc1	NS1 inh inconclusive | Flu NS1 inh inactive
CCOC(=O)c1nnn(-c2nonc2N)c1-c1ccccc1Cl	Pf growth 48h inconclusive (no result: NS1 inh)
COc1ccc(C2CC(c3cccs3)=NN2c2ccc(C=O)cc2)cc1 (configuration not stated)	NS1 inh 11µM | Flu NS1 inh inactive
O=C(C1CCCC1)N1CCC(CC2CC(c3cccc(Br)c3)=NO2)(C(=O)NCC2CCCCC2)CC1 (configuration not stated)	Pf growth 96h inconclusive, Pf growth 48h inconclusive, NS1 inh 22.4µM | Flu NS1 inh inactive
Cc1ccccc1Nc1nnc(C)c(=O)n1N	Pf growth 96h inconclusive, NS1 inh 1.8µM | Flu NS1 inh inactive
O=C1N=C(N2CCc3ccccc3C2)S/C1=C\c1cccc(O)c1	Pf growth 96h inconclusive, NS1 inh inconclusive | Flu NS1 inh inconclusive
COC(=O)c1ccc(N2NC(=O)/C(=C/c3cc(OC)c(O)c(OC)c3)C2=O)cc1	NS1 inh 3.55µM | Flu NS1 inh inactive
Cc1ccc(S(=O)(=O)NC(CC(C)C)C(=O)N2CCCC2)cc1 (configuration not stated)	Pf growth 48h inconclusive
Cc1cc(=O)[nH]c(SCC(=O)Nc2nc(-c3ccccc3)c(-c3ccccc3)o2)n1	NS1 inh inconclusive | Flu NS1 inh inactive
CCOC(=O)c1c(N)sc2c1CCN(CCc1ccccc1)C2	none
CCN(CC)S(=O)(=O)c1cccc(NC(=O)C2SC(=Nc3ccc(C)cc3C)C(C(=O)NC(C)COC)=C2N)c1 (configuration not stated)	Pf growth 96h 3.7µM, NS1 inh 12.6µM (no result: Pf growth 48h) | Flu NS1 inh inactive
CCOC(=O)c1c(C)[nH]c(C)c1S(=O)(=O)NC(C)Cc1ccco1 (configuration not stated)	Pf growth 96h inconclusive
CCOC(=O)c1cc(C(C)=O)c(=O)[nH]c1C	none (no result: NS1 inh)
COc1ccccc1Nc1nc(-c2sc(N)nc2C)cs1	Pf growth 96h inconclusive
OCCC1CN(Cc2cccn2-c2ccccn2)CCN1C1CCCCC1 (configuration not stated)	Pf growth 96h inconclusive
CCOC(=O)N1CCN(S(=O)(=O)c2ccc(C(=O)NNc3nc4c(C)cc(C)cc4s3)cc2)CC1	Pf growth 96h inconclusive, Pf growth 48h inconclusive, SARS PLpro yeast inconclusive, NS1 inh 4µM | Flu NS1 inh inconclusive
CC(=O)Nc1cc(-c2ccccc2)ccc1O	Pf growth 48h inconclusive
Cc1ccc(-n2cc(-c3ccc([N+](=O)[O-])cc3)[nH]c2=S)c(C)c1	Pf growth 48h inconclusive, NS1 inh 6.31µM | Flu NS1 inh inactive
O=C(Nc1ccc(CN2CCCCC2)cc1)c1cccc(Br)c1	Pf growth 96h inconclusive, Pf growth 48h inconclusive
Cc1nc2c(-c3ccc(F)cc3)c(C)nn2c(C)c1CCC(=O)N1CCC(Cc2ccccc2)CC1	Pf growth 96h inconclusive, NS1 inh 7.1µM (no result: Pf growth 48h) | Flu NS1 inh inactive
Fc1ccc(CN2CCN(c3ncnc4scc(-c5ccc(F)cc5)c34)CC2)cc1	Pf growth 96h inconclusive (no result: Pf growth 48h)
Cc1nc(N2CCN(Cc3ccccc3)CC2)nc2c1C(=O)CC(C)C2 (configuration not stated)	none (no result: Pf growth 96h)
CCOC(=O)C1(Cc2cccc(Cl)c2)CCCN(C(=O)CCOC)C1 (configuration not stated)	none
Cc1nc(SCC(=O)NCc2ccco2)c2c3c(sc2n1)CCCC3	Pf growth 96h inconclusive, NS1 inh 4.5µM (no result: Pf growth 48h) | Flu NS1 inh inconclusive
O=C(/C=C1\NC2(CCCC2)Cc2ccccc21)C(=O)N/N=C/c1ccc(O)c(O)c1	Pf growth 96h inconclusive, Pf growth 48h inconclusive, NS1 inh 17.8µM | Flu NS1 inh inactive
CCN1C(=O)c2ccccc2Sc2ccc(C(=O)O)cc21	none (no result: Pf growth 48h)
O=C(NNC1CC(=O)N(c2ccccc2)C1=O)c1ccco1 (configuration not stated)	Pf growth 96h inconclusive
O=C1C(I)=CC(=C(c2cc(I)c(O)c(I)c2)c2ccccc2C(=O)O)C=C1I	none (no result: SARS PLpro yeast, NS1 inh)
Cc1cc(OCC(=O)NC(Cc2ccc(Cl)cc2)C(=O)O)c2c3c(c(=O)oc2c1)CCCC3 (configuration not stated)	Pf growth 96h inconclusive, Pf growth 48h inconclusive, NS1 inh 3.2µM | Flu NS1 inh inactive
CNC(=O)c1ccccc1S(=O)(=O)c1ccccc1C#N	Pf growth 96h inconclusive, Pf growth 48h inconclusive, NS1 inh inconclusive | Flu NS1 inh inactive
CCOc1ccc(NC(=S)N(CCc2c(C)[nH]c3ccc(C)cc23)Cc2ccco2)cc1	Pf growth 96h inconclusive, Pf growth 48h inconclusive, NS1 inh 11.2µM | Flu NS1 inh inactive
Cc1ccc(OCC(=O)Nc2cccc(O)c2)cc1C	SARS PLpro yeast inconclusive
CCCOc1ccc(N2C(=O)CC(N3CCN(CCN=CC4=C(O)CC(C)(C)CC4=O)CC3)C2=O)cc1 (configuration not stated)	none
CC1=C(C(=O)OC2CCCCC2)C(c2ccc(C)o2)C2=C(CCCC2=O)N1 (configuration not stated)	Pf growth 96h inconclusive (no result: Pf growth 48h)
CCn1c(C(=O)O)c(CC(=O)Nc2ccccc2F)c2ccccc21	none (no result: NS1 inh)
